For 79 molecules, relative cell viability results are on record in the supplement of paper PMC9399229.

Several values for one entry are separate records, joined by “and”; a condition that tells them apart may be missing. Equal values may be shown once. Where a name gives a salt, the structure may show the parent alone. In all, about 1,900 compounds were measured (“relative cell viability (CellTiter-Glo), compound plus cabozantinib, relative to the cabozantinib arm (arm median 1.05; reference not stated)”: median about 1.1, lowest 2% from about 0.15 on). The entries come from a sample that favours the lowest values as a whole.

The subject of the experiment is Hep3B. The experiment is described as follows: relative cell viability (CellTiter-Glo), compound plus cabozantinib, relative to the cabozantinib arm (arm median 1.05; reference not stated) (fraction); higher = more viable cells (less growth inhibition). Conditions: cabozantinib 2 µM; 4 days.
`CN(NC(=O)CC(=O)NN(C)C(=S)c1ccccc1)C(=S)c1ccccc1` [Elesclomol (STA-4783)]: the relative cell viability was determined as 0.00669.

As for `O=C(O)c1ccccc1` [Benzoic Acid], the relative cell viability was found to be 1.12.

`O=C(O)CCNC(=O)c1ccccc1` [Betamipron]: the relative cell viability was determined as 0.99. In the case of `O=C(NC[C@H](O)CN1CCc2ccccc2C1)c1cc(NC2COC2)ncn1`, the relative cell viability was 1.13. For `OC[C@H]1OC(O)[C@H](O)[C@@H](O)[C@@H]1O` (some centres undefined) [Dextrose], the relative cell viability was 1.01.

Consider `Cc1nc(Nc2n[nH]c3c2CN(C(=O)N[C@H](CN(C)C)c2ccccc2)C3(C)C)c2sccc2n1`, for which the relative cell viability was 0.149.

Consider `CC(C)CC(=O)Nc1n[nH]c2c1CN(C(=O)C1CCN(C)CC1)C2(C)C`, for which the relative cell viability worked out at 0.431. As for `CC1CC(OC(=O)C(O)c2ccccc2)CC(C)(C)C1` (centres undefined) [Cyclandelate], the relative cell viability turned out to be 1.07. The value for `O=C(NC1CCNCC1)c1n[nH]cc1NC(=O)c1c(Cl)cccc1Cl` was 0.158 and 0.144. With `NC(=O)Nc1cc(-c2cccc(F)c2)sc1C(=O)N[C@H]1CCCNC1` the figure was 0.162. With `O=C(NC1CCOCC1)c1ccc(-c2cc(-c3c[nH]nc3-c3ccccn3)ccn2)cc1` the figure was 1.12. Take `C#C[C@]1(OC(C)=O)CC[C@H]2[C@@H]3CCC4=C[C@@H](OC(C)=O)CC[C@@H]4[C@H]3CC[C@@]21C` [Ethynodiol diacetate]: the relative cell viability came to 1.12. The value for `N#Cc1c(Oc2ccc(F)c(NC(=O)Cc3cccc(C(F)(F)F)c3)c2)ccc2nc(NC(=O)C3CC3)sc12` was 0.227; that for `CCNC(=O)c1noc(-c2cc(Cl)c(O)cc2O)c1-c1ccc(OC)cc1` was 0.183. For `CN(C)Cc1ccc(S(=O)(=O)n2ccc(/C=C/C(=O)NO)c2)cc1` [Resminostat], the relative cell viability was 0.59.

As for `CCCCc1nc2cc(/C=C/C(=O)NO)ccc2n1CCN(CC)CC` [Pracinostat (SB939)], the relative cell viability was determined as 0.147. With `COc1ccc(C(=O)CC(=O)c2ccc(C(C)(C)C)cc2)cc1` [Avobenzone] the figure was 1.1. The value for `O=C(NOCC(O)CO)c1cc(Br)c(F)c(F)c1Nc1ccc(I)cc1F` (centres undefined) was 0.87. As for `Cn1cnc2c(F)c(Nc3ccc(Br)cc3F)c(C(=O)NOCCO)cc21`, the relative cell viability turned out to be 0.634. With `Cc1cc(C(=O)NOCCO)c(Nc2ccc(I)cc2F)n(C)c1=O` the figure was 0.141. The value for `O=C(NC[C@H](O)CO)c1ccncc1Nc1ccc(I)cc1F` was 0.201; that for `O=C(NOCCO)c1ccc2cncn2c1Nc1ccc(I)cc1F` was 0.133; that for `O=C(NOC[C@H](O)CO)c1ccc(F)c(F)c1Nc1ccc(I)cc1F` was 0.183. With `Cc1nc2c([nH]1)-c1ccccc1N(C(=O)c1ccc(NC(=O)c3ccccc3-c3ccccc3)cc1)CC2` [Conivaptan HCl], the relative cell viability came to 0.972. The value for `CNC(=O)c1ccccc1Sc1ccc2c(/C=C/c3ccccn3)n[nH]c2c1` [Axitinib] was 0.715.

With `COCC[n+]1c2c(n(Cc3cnccn3)c1C)C(=O)c1ccccc1C2=O` [YM155 (Sepantronium Bromide)], the relative cell viability turned out to be 0.129. With `O=C(c1cncc(Br)c1)N1CCC(N2CCCC2)CC1` the figure was 1.16; with `COc1cc2c(cc1O)CC[C@@H]1[C@@H]2CC[C@]2(C)[C@@H](O)CC[C@@H]12` [2-Methoxyestradiol (2-MeOE2)], 1.06. With `CCCCCCCCCCCCCCCCO` [1-Hexadecanol] the figure was 1.14; with `C[C@@H](Nc1cc(F)cc(F)c1)c1cc(C(=O)N(C)C)cc2c(=O)cc(N3CCOCC3)oc12`, 0.998.

In the case of `CCN(CC)Cc1ccc2cc(COC(=O)Nc3ccc(C(=O)NO)cc3)ccc2c1` [Givinostat (ITF2357)], the relative cell viability amounted to 0.109. The value for `COc1ccc(Cn2ccc3ccc(C(=O)NO)cc32)cc1` was 0.91. With `CCN(CC)CCNC(=O)c1ccc(N)cc1` [Procainamide HCl] the figure was 0.947. The value for `COc1cc(NC(=O)c2ccccn2)ccc1Cl` was 1.05. Turning to `CN(C)C(=S)NN=C(c1ccccn1)c1ccccn1`, the relative cell viability is 0.15. The value for `CCOC(=O)[C@H](CCc1ccccc1)N[C@@H](C)C(=O)N1CCC[C@H]1C(=O)O` [Enalapril Maleate] was 1.15; that for `CC#CC(=O)N1CC[C@@H](n2c(=O)n(-c3ccc(Oc4ccccc4)cc3)c3c(N)ncnc32)C1` was 1.07; that for `COC(=O)CC[C@H](NC(=O)[C@H](CC(=O)OC)NC(=O)OCc1ccccc1)C(=O)N[C@H](C(=O)N[C@@H](CC(=O)OC)C(=O)CF)C(C)C` was 1.09. Take `CCCCC(=O)N(Cc1ccc(-c2ccccc2-c2nnn[nH]2)cc1)[C@H](C(=O)O)C(C)C` [Valsartan]: the relative cell viability came out at 1.2. As for `COc1ccc(-c2nc(N3CCOCC3)c3sc(CN(C)c4ncc(C(=O)NO)cn4)cc3n2)cn1`, the relative cell viability turned out to be 0.181. With `Cn1cnc2c(F)c(Nc3ccc(Br)cc3Cl)c(C(=O)NOCCO)cc21` [Selumetinib (AZD6244)] the figure was 0.616.

As to `Cc1cc(Nc2ncc(Cl)c(Nc3ccccc3S(=O)(=O)C(C)C)n2)c(OC(C)C)cc1C1CCNCC1`, the relative cell viability worked out at 0.122. For the molecule `COc1cc(N2CCC(N3CCN(C)CC3)CC2)ccc1Nc1ncnc(Nc2ccccc2S(=O)(=O)C(C)C)n1`, the relative cell viability amounted to 1.09. With `NC(=S)N/N=C/c1ncccc1N` [Triapine] the figure was 1.02; with `CC(=O)Nc1nc2c(Oc3cc(-c4ccc(C(F)(F)F)cc4)ncn3)cccc2s1`, 1.04; with `CN[C@H]1CN(c2ccc3c(=O)c(C(=O)O)cn(-c4nccs4)c3n2)C[C@@H]1OC` [Voreloxin (SNS-595)], 0.968. With `CC/C(=C(\c1ccc(O)cc1)c1ccc(OCCNC)cc1)c1ccccc1` [Endoxifen HCl] the figure was 1.15. In the case of `Oc1cc(O)c(Cl)cn1` [Gimeracil], the relative cell viability was 1. The value for `CNC(CC(=O)O)C(=O)O` [NMDA (N-Methyl-D-aspartic acid)] was 1.15; that for `CO[C@H]1/C=C/O[C@@]2(C)Oc3c(C)c(O)c4c(O)c(c5c(nc6cc(C)ccn65)c4c3C2=O)NC(=O)/C(C)=C\C=C\[C@H](C)[C@H](O)[C@@H](C)[C@@H](O)[C@@H](C)[C@H](OC(C)=O)[C@@H]1C` [Rifaximin] was 0.91; that for `C=CCc1cc(OC)c(O)c(C(=O)NCCO)c1` [Alibendol] was 0.982.

With `CC1(C)CC[C@]2(C(=O)O)CC[C@]3(C)C(=CC[C@@H]4[C@@]5(C)CC[C@H](O)C(C)(C)[C@@H]5CC[C@]43C)[C@@H]2C1` [Oleanolic Acid], the relative cell viability was 1.14. With `C=C1C(=O)[C@]23[C@H](O)[C@H]1CC[C@H]2[C@@]12CO[C@]3(O)[C@@H](O)[C@@H]1C(C)(C)CC[C@@H]2O` [Oridonin] the figure was 1.11; with `Cc1csc(-c2nnc(Nc3ccc(Oc4ncccc4-c4ccnc(N)n4)cc3)c3ccccc23)c1`, 1. With `CCCNC(=O)Nc1ccc(Oc2ncnc3cc(OC)c(OC)cc23)cc1Cl`, the relative cell viability stood at 1.14.

For the molecule `CCOc1cc2ncc(C#N)c(Nc3ccc(F)c(Cl)c3)c2cc1NC(=O)/C=C/CN(C)C` [Pelitinib (EKB-569)], the relative cell viability turned out to be 0.9. The value for `CC(=O)C1=C(O)C=C2Oc3c(C(C)=O)c(O)c(C)c(O)c3C2(C)C1=O` (single isomer, unassigned; (+)) [(+)-Usniacin] was 1.11; that for `C[C@H]1Oc2cc(cnc2N)-c2c(nn(C)c2C#N)CN(C)C(=O)c2ccc(F)cc21` was 1.14; that for `C[C@@H](O)[C@H]1C(=O)N2C(C(=O)O)=C(S[C@@H]3CN[C@H](C(=O)N(C)C)C3)[C@H](C)[C@H]12` [Meropenem] was 1.17. As to `CC[C@@]1(O)C(=O)OCc2c1cc1n(c2=O)Cc2cc3cc(O)ccc3nc2-1` [(S)-10-Hydroxycamptothecin], the relative cell viability was 0.137.

Regarding `CC[C@@]1(O)C(=O)OCc2c1cc1n(c2=O)Cc2cc3c(CN(C)C)c(O)ccc3nc2-1` [Topotecan HCl], the relative cell viability was determined as 0.556. The value for `CCc1c2c(nc3ccc(O)cc13)-c1cc3c(c(=O)n1C2)COC(=O)[C@]3(O)CC` was 0.176; that for `CC(C)(C(=O)NCC(F)(F)C(F)(F)F)C(=O)N[C@@H]1C(=O)Nc2ccccc2-c2ccccc21` was 1.04. Regarding `C[C@]12C=CC(=O)N[C@@H]1CC[C@@H]1[C@@H]2CC[C@]2(C)[C@@H](C(=O)Nc3cc(C(F)(F)F)ccc3C(F)(F)F)CC[C@@H]12` [Dutasteride], the relative cell viability was determined as 1.12. With `O=C(COc1ccc(C(=O)c2ccccc2)cc1)NC1CCN(Cc2ccccc2)CC1` [AdipoRon] the figure was 1.06; with `Cc1[nH]nc2ccc(-c3cncc(OC[C@@H](N)Cc4ccccc4)c3)cc12`, 0.11. Turning to `O=C(O)Cc1cc(I)c(Oc2ccc(O)c(I)c2)c(I)c1` [Tiratricol], the relative cell viability was 0.888. Take `CSc1nc2cc(Cl)c(Oc3cccc(Cl)c3Cl)cc2[nH]1` [Triclabendazole]: the relative cell viability came out at 1.14. With `O=C(/C=C\n1cnc(-c2cc(C(F)(F)F)cc(C(F)(F)F)c2)n1)N1CC(F)(F)C1` the figure was 0.32; with `CC12CC3CC(C)(C1)CC(N)(C3)C2` [Memantine HCl], 1.1. The value for `O=C(/C=C/c1cccc(S(=O)(=O)Nc2ccccc2)c1)NO` [Belinostat (PXD101)] was 0.149; that for `Cn1cc(/C=C/C(=O)c2cccc(F)c2)cc1/C=C/C(=O)NO` was 1.19; that for `O=C(C=Cc1ccccc1)NC(NC(=S)Nc1ccc(Cl)cc1)C(Cl)(Cl)Cl` (centres undefined) was 1.14.

Take `COC(=O)N[C@H](C(=O)N[C@@H](Cc1ccccc1)[C@@H](O)CN(Cc1ccc(-c2ccccn2)cc1)NC(=O)[C@@H](NC(=O)OC)C(C)(C)C)C(C)(C)C` [Atazanavir Sulfate]: the relative cell viability was 0.969.

For the molecule `Fc1cc(-c2cccc3ncc(-c4cnn(C5CCNCC5)c4)nc23)cc(F)c1CN1CCOCC1`, the relative cell viability was found to be 1.11. The value for `CCOC(=O)C1=C(C)NC(C)=C(C(=O)OC)C1c1cccc(Cl)c1Cl` (centres undefined) [Felodipine] was 1.11; that for `CN1CCN2c3ncccc3Cc3ccccc3C2C1` (centres undefined) [Mirtazapine] was 1.01. With `O=C(O[C@H]1CN2CCC1CC2)N1CCc2ccccc2[C@@H]1c1ccccc1` [Solifenacin succinate] the figure was 1.11.

As for `O=C1NC(=O)[C@@H](c2cn3c4c(cccc24)CCC3)[C@@H]1c1c[nH]c2ccccc12` [Tivantinib (ARQ 197)], the relative cell viability came to 0.835.
